According to PubChem BioAssay (Tox21):
Where “and” joins values, the source holds several entries; their conditions need not be identical. Equal entries are not always repeated. Results filed as inconclusive are left out. A call without a number means that no potency is given here. Where a structure was tested more than once in an assay, its records may differ in their call. Calls of active or inactive are those of the source. Unless noted, calls follow the shape of the dose curve; as a rule, active = well fitted curve in the direction sought with a large enough effect in the repeat runs; inconclusive = weak or mixed curves; inactive = no such curve, though single readings can be large; an effect the other way counts as inactive or inconclusive.

Assays:
[1] = qHTS assay to identify small molecule HDAC inhibitors (AID 1259364); settings: HCT-116 HDAC-Glo I/II luminescence, 2 h; series mostly up to 92.4 µM;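 also: wild-type HCT-116 cells with endogenous class I/II HDAC activity; top concentration of the series differs between compounds; nearly all actives have a fitted effect of over 45% in size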
Outline: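 Relative class I and II HDAC activity is taken from the luminogenic signal in HCT-116 cells, with compound exposure 2 hr and reagent development 30 min at room temperature.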

[2] = qHTS assay to identify small molecule HDAC inhibitors - cell viability counter screen (AID 1259365); settings: HCT-116 viability, CellTiter-Glo ATP luminescence, 2 h; series mostly up to 92.4 µM; also: nearly all actives have a fitted effect of over 50% in size; also: potency is read from the fitted curve at half-maximal effect
Outline: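 Cytotoxicity was gauged in wild-type HCT-116 cells after a brief 2hr treatment with DMSO-dissolved compounds at 37C and 5% CO2, using CellTiter-Glo luminescence developed for 30min at room temperature.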

[3] = qHTS assay to identify small molecule agonists of the sonic hedgehog signaling (Shh) pathway - cell viability counter screen (AID 1259366); settings: NIH/3T3 Gli1-Luc viability, CellTiter-Fluor, 24 h; series mostly up to 92.4 µM; also: nearly all actives have a fitted effect of over 50% in size; also: potency is read from the fitted curve at half-maximal effect
Outline: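 Stable Gli1-Luc NIH/3T3 clone, 2,000 cells/well. Compound exposure 24hr at 37C. Read-out: CellTiter-Fluor fluorescence.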

[4] = qHTS assay to identify small molecule antagonists of the sonic hedgehog signaling (Shh) pathway - cell viability counter screen (AID 1259367); settings: NIH/3T3 Gli1-Luc viability, CellTiter-Fluor, 24 h; series mostly up to 92.4 µM; also: nearly all actives have a fitted effect of over 55% in size; also: potency is read from the fitted curve at half-maximal effect
Outline: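 Seed 3T3 Gli1-Luc cells at 2,000 per well; incubate 4 hr; add compound in DMSO, then conditioned medium; incubate at 37C with 5% CO2; add CellTiter-Fluor after 23 hr; read fluorescence 1 hr later.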

[5] = qHTS assay to identify small molecule agonists of the androgen receptor (AR) signaling pathway in the presence of an antagonist - cell viability counter screen (AID 1259379); settings: MDA-kb2 viability, CellTiter-Fluor, 16 h; series mostly up to 92.4 µM; also: nearly all actives have a fitted effect of over 25% in size; also: potency is read from the fitted curve at half-maximal effect
Outline: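 A CellTiter-Fluor read-out measured viability of MDA-kb2 reporter cells (MMTV promoter with AR and GR response elements). Treatment: nilutamide 3.0uM final with compounds at 15 concentrations, 16 hr, 37C, 0% CO2.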

[6] = qHTS assay to identify small molecule agonists of the estrogen receptor beta (ER-beta) signaling pathway - cell viability counter screen (AID 1259380); settings: ER-beta-bla HEK293T viability, CellTiter-Glo luminescence, 16 h; series mostly up to 92.4 µM; also: nearly all actives have a fitted effect of over 30% in size; also: potency is read from the fitted curve at half-maximal effect
Outline: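 Cells used were ER-beta-UAS-bla HEK293T in medium with 2% charcoal-stripped FBS. They were treated for 16 hr at 37C. Viability came from CellTiter-Glo luminescence.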

[7] = qHTS assay to identify small molecule antagonists of the estrogen receptor beta (ER-beta) signaling pathway - cell viability counter screen (AID 1259382); settings: ER-beta-UAS-bla HEK293T viability, CellTiter-Glo luminescence, 16 h; series mostly up to 92.4 µM; also: nearly all actives have a fitted effect of over 55% in size; also: potency is read from the fitted curve at half-maximal effect
Outline: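 Agonist-stimulated (1nM E2) ER-beta-UAS-bla HEK293T cells are incubated with library compounds for 16 hr at 37C. Cell viability is then assessed in the reporter-assay wells by adding CellTiter-Glo and reading luminescence after 30 min.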

[8] = qHTS assay to identify small molecule agonists or antagonists of the thyroid stimulating hormone receptor (TSHR) signaling pathway - wild type cell line counter screen (AID 1259384; calls by dose curve); settings: HEK293 wild type, cAMP HTRF counter-screen; series mostly up to 92.4 µM
Outline: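 Wild-type Hek293 cells, 800/well, 18 h at 37C, then compound with Ro20-1724 for 30 min RT. cAMP by HTRF (cAMP-d2/anti-cAMP cryptate), 1 h RT, fluorescence read. 15 concentrations, triplicates.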

[9] = molecular target: Thyrotropin receptor (Homo sapiens) (UniProt P16473); assay: qHTS assay to identify small molecule antagonists of the thyroid stimulating hormone receptor (TSHR) signaling pathway (AID 1259385; calls by dose curve; also: nearly all actives have a fitted effect of over 20% in size); settings: TSHR-HEK293 cAMP HTRF, TSH-stimulated antagonist mode; series mostly up to 92.4 µM
Sequence of Thyrotropin receptor (Homo sapiens) (P16473 whole entry, looked up): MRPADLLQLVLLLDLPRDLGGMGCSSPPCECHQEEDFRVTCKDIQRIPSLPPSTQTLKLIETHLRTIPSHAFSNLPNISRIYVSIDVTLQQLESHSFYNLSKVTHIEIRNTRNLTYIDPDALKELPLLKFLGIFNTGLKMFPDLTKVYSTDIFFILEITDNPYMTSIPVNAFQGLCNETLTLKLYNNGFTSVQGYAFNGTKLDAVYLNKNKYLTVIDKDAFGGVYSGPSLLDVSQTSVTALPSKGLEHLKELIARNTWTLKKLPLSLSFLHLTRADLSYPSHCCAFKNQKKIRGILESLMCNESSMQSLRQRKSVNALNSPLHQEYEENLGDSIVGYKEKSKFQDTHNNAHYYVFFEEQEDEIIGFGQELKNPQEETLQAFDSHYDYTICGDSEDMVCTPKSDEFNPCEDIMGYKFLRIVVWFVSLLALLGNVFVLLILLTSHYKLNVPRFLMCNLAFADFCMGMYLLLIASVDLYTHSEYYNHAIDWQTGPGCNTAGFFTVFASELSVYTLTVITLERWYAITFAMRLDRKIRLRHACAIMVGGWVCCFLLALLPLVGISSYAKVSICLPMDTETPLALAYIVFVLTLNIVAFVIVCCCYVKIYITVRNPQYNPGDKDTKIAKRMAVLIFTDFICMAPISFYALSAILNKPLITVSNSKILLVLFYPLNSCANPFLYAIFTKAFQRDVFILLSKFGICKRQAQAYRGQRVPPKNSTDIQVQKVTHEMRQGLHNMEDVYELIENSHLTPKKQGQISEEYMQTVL
Outline: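 TSHR-HEK293 cells (800/well) plated 18 h, then compounds with Ro20-1724 and TSH at 1.5 ng/mL final, 30 min at room temperature. cAMP quantified by HTRF (cAMP-d2/anti-cAMP-cryptate, 1 h); 15 concentrations in triplicate.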

[10] = qHTS assay to identify small molecule agonists of the estrogen receptor alpha (ER-alpha) signaling pathway in the presence of an antagonist - cell viability counter screen (AID 1259386); settings: VM7Luc4E2 viability, CellTiter-Fluor fluorescence, 22 h; series mostly up to 92.4 µM;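 also: cells exposed to compounds for 22 h at 37 °C before the viability read; nearly all actives have a fitted effect of over 30% in size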; also: potency is read from the fitted curve at half-maximal effect
Outline: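 ICI-182,780 at 10.0nM final accompanies the compound titration (15 concentrations, 22hr, 37C) on VM7Luc4E2 cells. The CellTiter-Fluor fluorescence readout runs in the same wells as the luciferase assay.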

[11] = molecular target: Progesterone receptor (Homo sapiens) (UniProt P06401); assay: qHTS assay to identify small molecule agonists of the progesterone receptor (PR) signaling pathway (AID 1346784; calls by dose curve; also: nearly all actives have a fitted effect of over 30% in size; also: potency is read from the fitted curve at half-maximal effect); settings: PR-UAS-bla HEK293T, beta-lactamase FRET ratio, 16 h; series mostly up to 92.4 µM
Sequence of Progesterone receptor (Homo sapiens) (P06401 whole entry, looked up): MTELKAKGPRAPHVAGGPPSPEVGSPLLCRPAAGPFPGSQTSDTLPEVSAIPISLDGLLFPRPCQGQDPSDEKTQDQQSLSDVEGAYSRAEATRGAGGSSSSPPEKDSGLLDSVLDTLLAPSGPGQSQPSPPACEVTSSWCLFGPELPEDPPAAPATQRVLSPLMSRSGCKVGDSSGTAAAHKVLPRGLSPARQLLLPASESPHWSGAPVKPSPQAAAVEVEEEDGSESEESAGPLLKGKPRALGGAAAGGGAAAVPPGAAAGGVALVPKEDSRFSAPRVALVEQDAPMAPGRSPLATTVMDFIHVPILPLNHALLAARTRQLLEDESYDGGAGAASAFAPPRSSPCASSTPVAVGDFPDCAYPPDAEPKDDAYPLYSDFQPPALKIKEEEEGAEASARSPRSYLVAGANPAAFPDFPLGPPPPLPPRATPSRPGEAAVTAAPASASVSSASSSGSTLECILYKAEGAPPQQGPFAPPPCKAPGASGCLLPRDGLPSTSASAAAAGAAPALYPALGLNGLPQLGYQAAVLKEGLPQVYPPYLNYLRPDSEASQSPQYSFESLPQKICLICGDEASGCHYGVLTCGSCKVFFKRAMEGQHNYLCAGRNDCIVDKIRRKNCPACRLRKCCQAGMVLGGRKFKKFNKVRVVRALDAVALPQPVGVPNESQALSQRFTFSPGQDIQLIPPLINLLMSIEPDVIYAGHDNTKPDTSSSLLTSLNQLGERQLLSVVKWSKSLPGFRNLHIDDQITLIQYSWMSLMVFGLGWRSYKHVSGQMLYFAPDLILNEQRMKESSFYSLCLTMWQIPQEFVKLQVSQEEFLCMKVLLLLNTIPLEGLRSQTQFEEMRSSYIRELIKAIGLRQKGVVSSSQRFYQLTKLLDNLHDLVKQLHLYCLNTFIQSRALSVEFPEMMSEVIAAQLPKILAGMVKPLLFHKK
Outline: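 The screen uses PR-UAS-bla HEK 293T cells in charcoal-stripped serum (2%). Compounds are applied for 16 hr at 37C after a 6 hr pre-incubation, and reporter activity is detected with a FRET beta-lactamase substrate after 2 hr at room temperature.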

[12] = qHTS assay to identify small molecule antagonists of the sonic hedgehog signaling (Shh) pathway (AID 1259369; calls by dose curve; also: nearly all actives have a fitted effect of over 45% in size); settings: NIH/3T3 Gli1-Luc reporter, Shh antagonist, luminescence 24 h; series mostly up to 92.4 µM
Outline: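 Conditioned medium drives Shh signalling in 3T3Gli1-Luc cells; compounds in DMSO co-applied, 24hr at 37 C, then luciferase luminescence.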

[13] = molecular target: Estrogen receptor beta (Homo sapiens) (UniProt Q92731); assay: qHTS assay to identify small molecule agonists of the estrogen receptor beta (ER-beta) signaling pathway (AID 1259377; active = well fitted activation curve with a large enough effect in the signal ratio in the repeat runs, not every such curve was filed as active; the % refers to the signal ratio); settings: ER-beta-UAS-bla HEK293T, beta-lactamase FRET ratio, 16 h; series mostly up to 92.4 µM
Sequence of Estrogen receptor beta (Homo sapiens) (Q92731 whole entry, looked up): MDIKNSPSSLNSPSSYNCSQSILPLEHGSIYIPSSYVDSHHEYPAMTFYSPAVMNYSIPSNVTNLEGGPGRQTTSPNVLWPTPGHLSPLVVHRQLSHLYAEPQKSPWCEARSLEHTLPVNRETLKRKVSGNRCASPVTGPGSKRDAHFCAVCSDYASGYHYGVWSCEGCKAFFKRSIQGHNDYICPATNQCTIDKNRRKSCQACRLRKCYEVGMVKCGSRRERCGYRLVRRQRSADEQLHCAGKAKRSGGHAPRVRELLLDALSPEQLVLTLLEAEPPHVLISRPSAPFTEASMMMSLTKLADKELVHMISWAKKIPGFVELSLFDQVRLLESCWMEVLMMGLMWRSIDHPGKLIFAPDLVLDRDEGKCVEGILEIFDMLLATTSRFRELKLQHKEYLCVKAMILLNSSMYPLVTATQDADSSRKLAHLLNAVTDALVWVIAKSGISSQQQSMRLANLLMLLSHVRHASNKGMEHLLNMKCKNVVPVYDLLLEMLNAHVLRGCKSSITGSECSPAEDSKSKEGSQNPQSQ
Outline: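 Measured by fluorescence intensity from a B/G FRET beta-lactamase substrate (2 h, room temperature) in ER-beta-UAS-bla HEK293T cells treated with DMSO-dissolved compounds for 16 hr at 37C and 5% CO2.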

[14] = molecular target: Estrogen receptor beta (Homo sapiens) (UniProt Q92731); assay: qHTS assay to identify small molecule antagonists of the estrogen receptor beta (ER-beta) signaling pathway (AID 1259378; active = well fitted inhibition curve with a large enough effect in the signal ratio in the repeat runs, not every such curve was filed as active; the % refers to the signal ratio); settings: ER-beta-UAS-bla HEK293T, beta-lactamase FRET ratio, 16 h; series mostly up to 92.4 µM
Outline: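 ER-beta-UAS-bla HEK293T cells in 2% charcoal-stripped FBS medium treated with compound plus 1nM final 17-beta-estradiol for 16 hr at 37C. Beta-lactamase reporter read by FRET substrate fluorescence after 2 hours at room temperature.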

[15] = qHTS assay to identify small molecule agonists of the sonic hedgehog signaling (Shh) pathway (AID 1259368; calls by dose curve;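 also: NIH/3T3-derived 3T3Gli1-Luc cells carrying a stable Gli1-driven firefly luciferase reporter; nearly all actives have a fitted effect of over 15% in size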); settings: NIH/3T3 Gli1-Luc reporter, luciferase, 24 h, stronger effect = higher value; series mostly up to 92.4 µM
Outline: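 Mouse fibroblast (NIH/3T3) reporter cells with stably integrated Gli1-Luc were treated 24 hr with compound; firefly luciferase luminescence served as the read-out.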

Row | SMILES | Potency [1] | Potency [2] | Potency [3] | Potency [4] | Potency [5] | Potency [6] | Potency [7] | Potency [8] | Potency [9] | Potency [10] | Potency [11] | Potency [12] | outcome [13] | Potency [14] | outcome [15]
1 | CCC[N+]1(C)CCCCC1 | inactive | inactive | inactive | inactive | inactive | inactive | inactive | inactive | inactive | inactive | inactive | – | – | – | –
2 | O=c1nc(O)n(Cl)c(=O)n1Cl | inactive | inactive | inactive | inactive | inactive | inactive | inactive | – | – | inactive | inactive | – | – | – | –
3 | O=[N+]([O-])c1ccccc1O | inactive | inactive | inactive | inactive | inactive | inactive | inactive | – | – | inactive | inactive | inactive | inactive | inactive | –
4 | CCCC[N+]1(C)CCCCC1 | inactive | inactive | inactive | inactive | inactive | inactive | inactive | inactive | inactive | inactive | inactive | – | – | – | –
5 | CCCCCCCCCCCCOS(=O)(=O)O | inactive | inactive | inactive | inactive | inactive | – | 54.5 µM (active) and inactive | – | – | inactive | inactive | – | – | – | inactive
6 | CCCC[n+]1cccc(C)c1 | inactive | inactive | inactive | inactive | inactive | inactive | inactive | – | – | inactive | inactive | – | – | – | inactive
7 | O=C(O)COc1ccc(Cl)cc1Cl | inactive | inactive | inactive | inactive | inactive | inactive | inactive | – | – | inactive | inactive | – | – | – | –
8 | CC[N+]1(C)CCCC1 | inactive | inactive | inactive | inactive | inactive and 61.3 µM (active) | inactive | inactive | – | – | inactive | 19.8 µM (active) and inactive | – | – | – | –
9 | CCCCCCCCCCCCn1cc[n+](C)c1 | inactive | inactive | 27.3 µM (active) [middle of 6 runs] | 31.2 µM (active) [middle of 5 runs] | – | – | – | – | – | – | inactive | – | – | – | inactive
10 | CCCC[n+]1ccccc1 | inactive | inactive | inactive | inactive | inactive | inactive | inactive | inactive | inactive | inactive | inactive | – | – | – | inactive
11 | CCCC[n+]1ccccc1C | inactive | inactive | inactive | inactive | inactive | inactive | inactive | – | – | inactive | inactive | inactive | – | – | –
12 | CCCC[n+]1ccc(C)cc1 | inactive | inactive and 60.8 µM (active) | inactive and 60.8 µM (active) | inactive and 60.8 µM (active) | inactive | inactive and 60.8 µM (active) | inactive and 60.8 µM (active) | – | – | inactive | – | – | – | – | inactive
13 | O=C(O)c1ccccc1O | inactive | inactive | inactive | inactive | inactive | inactive | inactive | – | – | inactive | inactive | – | – | – | inactive
14 | O=S(=O)(O)O | inactive | inactive | inactive | inactive | inactive | inactive | inactive | – | – | inactive | – | – | – | – | inactive
15 | CCCCCCn1cc[n+](C)c1 | inactive | inactive | inactive | inactive | 50.5 µM (active) [middle of 6 runs] | inactive | inactive | – | – | inactive | inactive | – | – | – | –
16 | CC(=O)O | inactive | inactive | inactive | inactive | inactive | inactive | inactive | – | – | inactive | inactive and 392 nM (active) | – | – | – | inactive
17 | CCCCCCCCCCCCCCCCn1cc[n+](C)c1 | inactive | inactive | – | – | – | – | inactive and 61.7 µM (active) and 30.7 µM (active) | inactive | inactive | inactive and 55 µM (active) and 21.7 µM (active) | inactive | – | – | – | –
18 | CCCn1cc[n+](C)c1 | inactive | inactive | inactive | inactive | inactive | inactive | inactive | inactive | inactive | inactive | inactive | inactive | – | – | –
19 | CCCCCCCCCCCC(=O)O | inactive | inactive | inactive | inactive | inactive | 43.3 µM (active) | inactive | inactive | inactive | inactive | inactive | inactive | – | – | –
20 | CCn1cc[n+](C)c1C | inactive | inactive | inactive | inactive | inactive | inactive | inactive | – | – | inactive | inactive | – | – | – | –
